The text below walks through data of PubChem BioAssay (Tox21).

Inconclusive results are not listed. The source holds several records for some structures; these can differ, active in one and inactive in another. The source made the active and inactive calls. Unless noted, calls follow the shape of the full dose curve.

Test [1] in a line: Nuclear factor erythroid 2-related factor 2/antioxidant responsive element (Nrf2/ARE) small molecule agonists: luciferase reporter gene qHTS assay in human keratinocytes (AID 1919969). Also: nearly all actives have a fitted effect of over 35% in size. Also: potency is read from the fitted curve at half-maximal effect.
Test [2] deals with Gonadotropin-releasing hormone receptor (Homo sapiens) (UniProt P30968). In words: Human gonadotropin-releasing hormone receptor (GnRHR) small molecule agonists, calcium flux assay in GnRHR-HEK293 cells (AID 1920063). Also: nearly all actives have a fitted effect of over 35% in size. A digest of the protocol:
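Agonist mode: compounds at 15 concentrations, in triplicate, went onto calcium dye-loaded GnRHR-HEK293 cells. Intracellular calcium was then followed as 480/540 nm fluorescence at 1 s intervals over 3 min.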
(In general: Calcium flux is commonly read through the fluorescence of an indicator in the cells.)

For test [3], the target named is KiSS-1 receptor (Homo sapiens) (UniProt Q969F8). The experiment in a line: Human kisspeptin (KISS1R) small molecule agonists, calcium flux assay in KISS1R-HEK293 cells (AID 1920064; active = well fitted activation curve with a large enough effect in the repeat runs). A digest of the protocol:
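Agonist mode: intracellular calcium rise tracked at 1 s intervals over 3 min (480/540 nm) immediately after compound addition to dye-loaded KISS1R-HEK293 stable cells. Each compound tested at 15 concentrations in triplicate.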

Test [4] in a line: G protein-coupled receptor (GPCR) small molecule agonists, calcium flux assay: HEK293 wild type cell line counter screen (AID 1920065). A digest of the protocol:
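Calcium flux counter screen: compound added in agonist mode at 15 concentrations in triplicate to dye-loaded parental HEK293 cells. Fluorescence (480/540) read kinetically for 3 min; ATP served as positive control.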

Test [5] can be described thus: p53 small molecule agonists, cell-based qHTS assay with human liver microsomes: qHTS cell viability counter screen (AID 1963579). Also: nearly all actives have a fitted effect of over 45% in size. A digest of the protocol:
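p53RE-bla cells (4,000/well) were pre-incubated 5 h at 37 C, then given compounds in DMSO plus human liver microsomes (0.5 mg/mL final) and NADPH (0.5 mg/mL final) for 16 h at 37 C. Viability was read by CellTiter-Glo luminescence.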
(qHTS replaces the single test concentration by a dilution series.)

Test [6] in a line: p53 small molecule agonists, cell-based qHTS assay with rat liver microsomes: qHTS cell viability counter screen (AID 1963580). Also: nearly all actives have a fitted effect of over 45% in size. A digest of the protocol:
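Cytotoxicity counter screen: intracellular ATP measured by CellTiter-Glo luminescence in the same wells as the beta-lactamase reporter read, on HCT-116 p53RE-bla cells exposed 16 h at 37 C to compounds with rat liver microsomes and NADPH, each 0.5 mg/mL final.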

Test [7] can be described thus: p53 small molecule agonists, cell-based qHTS assay: qHTS cell viability counter screen (AID 1963581). Also: nearly all actives have a fitted effect of over 45% in size. A digest of the protocol:
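Counter screen read by CellTiter-Glo luminescence (ATP content, 30 min at room temperature), run in the same wells as the beta-lactamase reporter read. HCT-116 p53RE-bla cells saw compounds for 16 h at 37 C.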

A short description of test [8]: cAMP Responsive Elements (CRE) small molecule agonists, cell-based qHTS assay (AID 1963590). Summed up:
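Agonist mode: compound added to CRE-bla HEK 293T cells (2,000/well, 18 h after plating) for 3 h at 37 C/5% CO2. Reporter activity detected via FRET beta-lactamase substrate, 2 h room-temperature loading.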

Test [9] is described as follows: cAMP Responsive Elements (CRE) small molecule antagonists, cell-based qHTS assay (AID 1963591; active = well fitted inhibition curve with a large enough effect in the signal ratio in the repeat runs, not every such curve was filed as active; the % refers to the signal ratio). Summed up: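 Antagonist mode: compounds are added alongside the adenylyl cyclase activator NKH477 (0.25 uM final) to CRE-bla HEK293T cells for 3 h. LiveBLAzer FRET substrate, 2 h at room temperature, reports bla expression.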
Test [10] concerns the target Beta-2 adrenergic receptor (Homo sapiens) (UniProt P07550). The experiment in a line: Adrenergic beta2 receptor (ADRB2) small molecule antagonists, cell-based qHTS assay (AID 1963592). Also: series mostly up to about 92 µM; nearly all actives have a fitted effect of over 50% in size. Summed up:
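Assay format: CHO-ADRB2 cells, 18-20hr seeding at 37C/5% CO2, then compound plus 1nM isoproterenol agonist mix for 0.5hr RT. Homogeneous time-resolved fluorescence cAMP detection after 1hr, expressed as 665/615 nm ratio.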

The target in test [11] is D(2) dopamine receptor (Homo sapiens) (UniProt P14416). In words: Dopamine D2 receptor (DRD2) small molecule agonists, cell-based qHTS assay (AID 1963594). Also: nearly all actives have a fitted effect of over 35% in size. A digest of the protocol: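 HEK293 cells stably expressing human DRD2, pre-treated with PDE inhibitor Ro20-1724 (0.1 mM final) and compound 10 min at room temperature, then stimulated with NKH477 (200nM […]) for 30 min. cAMP read by HTRF (665/620 nm).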

Test [12] shares this target. In words: Dopamine D2 receptor (DRD2) small molecule antagonists, cell-based qHTS assay (AID 1963595; active = well fitted inhibition curve with a large enough effect in the signal ratio in the repeat runs, with a control signal flat; the % refers to the signal ratio). Summed up: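 HTRF cAMP read-out at 665 and 620 nm emission (340 nm excitation). Antagonist mode: compounds were tested against 12 nM quinpirole in DRD2-HEK293 cells, with 200 nM NKH477 raising cAMP and 0.1 mM Ro20-1724 blocking its breakdown.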
A short description of test [13]: p53 small molecule agonists, cell-based qHTS assay with human liver microsomes (AID 1963577). Summed up:
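p53RE-bla reporter cells were pre-incubated 5 h at 37 C, then treated with compounds plus human liver microsomes (0.5 mg/mL final) and NADPH (0.5 mg/mL final) for 16 h at 37 C. Beta-lactamase activity was read by LiveBLAzer fluorescence after 2 h at room temperature.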

A short description of test [14]: p53 small molecule agonists, cell-based qHTS assay with rat liver microsomes (AID 1963578). Summed up:
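p53RE-bla cells were exposed to compounds together with rat liver microsomes (0.5 mg/mL final) and NADPH (0.5 mg/mL final) for 16 h at 37 C, then read by LiveBLAzer beta-lactamase fluorescence after 2 h at room temperature.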

The target of test [15] is 5-hydroxytryptamine receptor 2A (Homo sapiens) (UniProt P28223). The experiment in a line: 5-hydroxytryptamine receptor 2A (HTR2A) small molecule antagonists, cell-based qHTS assay (AID 1963586). Also: nearly all actives have a fitted effect of over 45% in size. A digest of the protocol:
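CHO cells stably expressing human HTR2A were plated for 18 h at 37 C, then loaded with calcium dye for 1 h. Compounds were preincubated 5 min at room temperature before DOI (4 nM solution) was added. Kinetic fluorescence was read for 3 min.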

For test [16] the target is unchanged. In words: 5-hydroxytryptamine receptor 2A (HTR2A) small molecule agonists, cell-based qHTS assay (AID 1963587). Also: nearly all actives have a fitted effect of over 30% in size. A digest of the protocol:
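CHO cells stably expressing human HTR2A, plated 18 h, loaded with calcium dye 1 h at 37 C. Agonist mode: compounds added and intracellular calcium fluorescence recorded kinetically for 2 min at 1 sec intervals.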

In test [17] the target is Muscarinic acetylcholine receptor M1 (Homo sapiens) (UniProt P11229). In words: Cholinergic receptor muscarinic 1 (CHRM1) small molecule antagonists, cell-based qHTS assay (AID 1963588). Also: nearly all actives have a fitted effect of over 40% in size. A digest of the protocol:
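Compounds were tested at 15 concentrations in three independent runs. Dye-loaded CHRM1-CHO cells were exposed 5 min at room temperature before stimulation by acetylcholine added at 50nM. Intracellular calcium was read kinetically on FDSS for 3 min.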

Test [18] shares this target. The experiment in a line: Cholinergic receptor muscarinic 1 (CHRM1) small molecule agonists, cell-based qHTS assay (AID 1963589). Also: nearly all actives have a fitted effect of over 35% in size. A digest of the protocol: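 Agonist-mode calcium-flux screen: compounds at 15 concentrations, three independent runs, were pin-transferred onto dye-loaded human CHRM1-CHO cells. Fluorescence was then recorded kinetically every second over minutes.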

For test [19], the target named is Beta-2 adrenergic receptor (Homo sapiens) (UniProt P07550). In words: Adrenergic beta2 receptor (ADRB2) small molecule agonists, cell-based qHTS assay (AID 1963593).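 Also: CHO cells stably overexpressing human ADRB2.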 A digest of the protocol: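 CHO cells stably over-expressing ADRB2 were plated overnight at 37C, then dosed with compounds plus a stimulation mix containing 100uM IBMX and 25uM Ro-20-1724 for 0.5hr at room temperature. cAMP was measured by HTRF competition, 1hr.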

Test [20] in a line: p53 small molecule agonists, cell-based qHTS assay (AID 1963582; active = well fitted activation curve with a large enough effect in the signal ratio in the repeat runs, not every such curve was filed as active; the % refers to the signal ratio). Summed up: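 Read-out is beta-lactamase FRET fluorescence after 2 h at room temperature with LiveBLAzer B/G substrate. p53 response element-bla cells were treated 16 h at 37 C with compounds in DMSO, added 5 h after seeding.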

Sequence of Beta-2 adrenergic receptor (Homo sapiens) (P07550 whole entry, looked up): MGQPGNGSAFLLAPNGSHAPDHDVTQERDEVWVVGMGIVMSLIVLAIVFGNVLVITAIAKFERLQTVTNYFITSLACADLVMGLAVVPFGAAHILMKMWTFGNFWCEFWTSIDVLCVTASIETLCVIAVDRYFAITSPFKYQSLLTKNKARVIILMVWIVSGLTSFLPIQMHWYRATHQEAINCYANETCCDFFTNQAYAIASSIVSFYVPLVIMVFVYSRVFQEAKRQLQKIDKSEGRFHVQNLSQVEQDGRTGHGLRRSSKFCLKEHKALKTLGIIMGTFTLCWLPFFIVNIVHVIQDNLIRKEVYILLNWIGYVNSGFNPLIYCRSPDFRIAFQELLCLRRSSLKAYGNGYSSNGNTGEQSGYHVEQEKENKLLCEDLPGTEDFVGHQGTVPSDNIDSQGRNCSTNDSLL
Sequence of Gonadotropin-releasing hormone receptor (Homo sapiens) (P30968 whole entry, looked up): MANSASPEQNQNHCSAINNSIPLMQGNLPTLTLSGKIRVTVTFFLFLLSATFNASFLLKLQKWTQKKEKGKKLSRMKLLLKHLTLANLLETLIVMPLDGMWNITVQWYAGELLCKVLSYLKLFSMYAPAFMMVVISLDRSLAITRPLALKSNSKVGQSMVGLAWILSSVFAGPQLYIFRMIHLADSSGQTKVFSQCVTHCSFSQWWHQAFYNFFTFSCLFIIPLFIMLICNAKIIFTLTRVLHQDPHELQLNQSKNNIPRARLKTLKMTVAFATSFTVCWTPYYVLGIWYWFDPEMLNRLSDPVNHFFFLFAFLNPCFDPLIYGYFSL
Sequence of D(2) dopamine receptor (Homo sapiens) (P14416 whole entry, looked up): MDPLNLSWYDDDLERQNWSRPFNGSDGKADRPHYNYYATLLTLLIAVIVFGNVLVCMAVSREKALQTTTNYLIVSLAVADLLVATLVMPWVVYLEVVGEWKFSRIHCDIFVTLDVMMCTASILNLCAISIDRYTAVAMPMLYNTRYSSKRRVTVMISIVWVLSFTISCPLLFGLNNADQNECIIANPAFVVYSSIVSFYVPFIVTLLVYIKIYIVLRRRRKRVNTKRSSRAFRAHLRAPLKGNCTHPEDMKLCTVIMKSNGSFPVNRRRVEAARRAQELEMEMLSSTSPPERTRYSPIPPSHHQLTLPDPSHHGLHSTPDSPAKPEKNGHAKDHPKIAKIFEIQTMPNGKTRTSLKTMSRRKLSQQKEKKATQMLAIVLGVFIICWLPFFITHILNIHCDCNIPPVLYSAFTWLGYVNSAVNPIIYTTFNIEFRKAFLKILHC
Sequence of KiSS-1 receptor (Homo sapiens) (Q969F8 whole entry, looked up): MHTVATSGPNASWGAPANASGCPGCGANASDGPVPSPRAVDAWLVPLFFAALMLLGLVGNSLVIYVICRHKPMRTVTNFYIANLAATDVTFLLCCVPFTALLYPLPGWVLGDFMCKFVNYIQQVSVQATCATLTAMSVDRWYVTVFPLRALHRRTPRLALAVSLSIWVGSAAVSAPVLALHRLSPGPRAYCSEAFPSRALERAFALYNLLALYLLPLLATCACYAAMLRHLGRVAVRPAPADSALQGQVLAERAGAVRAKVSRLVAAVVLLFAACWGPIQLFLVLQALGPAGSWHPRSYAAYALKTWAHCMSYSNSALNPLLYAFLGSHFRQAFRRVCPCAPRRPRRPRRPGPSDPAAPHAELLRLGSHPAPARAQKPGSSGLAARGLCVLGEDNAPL
Sequence of 5-hydroxytryptamine receptor 2A (Homo sapiens) (P28223 whole entry, looked up): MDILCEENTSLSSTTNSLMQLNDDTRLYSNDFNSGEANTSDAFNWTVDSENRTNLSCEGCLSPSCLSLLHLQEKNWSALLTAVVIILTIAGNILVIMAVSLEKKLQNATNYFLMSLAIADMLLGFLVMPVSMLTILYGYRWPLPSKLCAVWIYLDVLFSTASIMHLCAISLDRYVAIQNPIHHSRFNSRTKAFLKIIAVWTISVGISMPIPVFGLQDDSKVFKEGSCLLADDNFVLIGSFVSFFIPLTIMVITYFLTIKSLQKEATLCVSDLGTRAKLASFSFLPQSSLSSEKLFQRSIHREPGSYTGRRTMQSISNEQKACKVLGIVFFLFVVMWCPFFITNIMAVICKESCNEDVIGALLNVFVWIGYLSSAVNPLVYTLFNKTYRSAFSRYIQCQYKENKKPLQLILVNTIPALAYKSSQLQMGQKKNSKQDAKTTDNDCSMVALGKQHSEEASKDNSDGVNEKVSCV
Sequence of Muscarinic acetylcholine receptor M1 (Homo sapiens) (P11229 whole entry, looked up): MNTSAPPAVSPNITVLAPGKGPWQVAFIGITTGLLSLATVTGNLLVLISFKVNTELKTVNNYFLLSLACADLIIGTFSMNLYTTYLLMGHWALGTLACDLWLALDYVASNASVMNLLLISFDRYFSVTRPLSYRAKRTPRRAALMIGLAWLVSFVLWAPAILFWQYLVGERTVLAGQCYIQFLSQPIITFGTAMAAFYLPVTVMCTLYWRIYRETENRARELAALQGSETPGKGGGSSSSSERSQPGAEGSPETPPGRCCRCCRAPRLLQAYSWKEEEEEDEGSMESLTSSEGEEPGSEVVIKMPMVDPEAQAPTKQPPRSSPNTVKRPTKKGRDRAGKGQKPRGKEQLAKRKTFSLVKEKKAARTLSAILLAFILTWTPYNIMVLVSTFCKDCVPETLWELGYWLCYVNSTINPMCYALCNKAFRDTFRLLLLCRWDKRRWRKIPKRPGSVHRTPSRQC

In the case of `CC(C)OC(=O)C(C)(C)Oc1ccc(C(=O)c2ccc(Cl)cc2)cc1`, in test [1], the Potency is 61.1 µM (active) and inactive. The Potency entry in test [2], in test [3], in [4], in [5], in [6] and in test [7] was “inactive” throughout. For the same compound, the Potency entry in test [8], in [9], in [10], in test [11] and in test [12] was “inactive” in each case.

Turning to `CC(=O)C1(C)CC2=C(CCCC2(C)C)CC1C` (stereo not drawn), the Potency result in test [1], in test [2], in test [3], in test [4], in [13] and in test [14] was “inactive” in each case. The Potency result in test [5], in test [6], in test [15], in test [16], in [17] and in test [18] was “inactive” in each case. Further, the Potency result in test [8], in [9], in test [10], in [19], in test [11] and in test [12] was “inactive” throughout.

On to `CCCCC(O)/C=C(C)/C=C/C=C/C(=O)N1CCCC1=O` (stereo not drawn), for which the Potency entry in test [1], in test [2], in [3], in test [4], in test [13] and in [14] was “inactive” each time. The Potency entry in test [5], in test [7], in test [20], in test [15], in test [16] and in test [17] was “inactive” throughout. Moreover, the Potency entry in test [18], in test [8], in test [9], in [10], in [19] and in test [11] was “inactive” in each case. Further, in [12], the Potency entry was “inactive”.

On to `CCC(O)CO` (stereo not drawn), for which the Potency result in test [1], in test [2], in [3], in [4], in test [14] and in test [6] was “inactive” each time. In addition, the Potency result in [20], in [15], in test [16], in test [17], in test [18] and in test [8] was “inactive” throughout. Also, the Potency result in [9], in test [10], in test [11] and in [12] was “inactive” each time.

`O=C(O)CCCCCC(=O)O`: the Potency entry in test [1], in test [2], in test [3], in [4], in test [14] and in [5] was “inactive” throughout. For the same compound, the Potency entry in [6], in test [20], in [15], in [16], in test [17] and in [18] was “inactive” each time. Further, the Potency entry in [8], in test [9], in test [10], in test [11] and in [12] was “inactive” in each case.

For the compound `CCCCCC/C=C/C(=O)OC`, the Potency entry in test [1], in [2], in test [3], in test [4], in test [14] and in [5] was “inactive” throughout. The Potency entry in test [6], in [7], in [20], in test [15], in [16] and in [18] was “inactive” in each case. The Potency entry in test [8], in test [9], in test [11] and in [12] was “inactive” in each case.

Consider `O=C(O)C[C@H](NC(=O)OCc1ccccc1)C(=O)O`, for which the Potency entry in test [1], in test [2], in test [3], in [4], in [13] and in [5] was “inactive” in each case. Further, the Potency result in test [6], in test [7], in [20], in test [16], in test [17] and in [18] was “inactive” each time. Also, the Potency result in test [8], in test [9], in test [10], in test [11] and in test [12] was “inactive” throughout.

As to `ClC/C=C\CCl`, the Potency entry in test [1], in test [2], in [3], in test [4], in [13] and in [14] was “inactive” each time. Besides, the Potency result in test [5], in [7], in [20], in test [15], in test [16] and in test [17] was “inactive” in each case. Moreover, the Potency result in test [18], in [8], in [9], in test [19], in test [11] and in [12] was “inactive” throughout.
